Laboratory results published in PubChem BioAssay.
Active and inactive are the calls of the source.

Experiments:
[1] = E. coli DRC41 culture turbidity changes, primary screen, E. coli filamentation inducer project, strain DRC41, OD650, 48 h (AID 1152);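 further: E. coli MC1000 strain DRC41 lacking acrAB efflux pump and sulA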; conditions: E. coli DRC41 (acrAB sulA), higher = more signal, called active from +8 up or from −8 down
[2] = small-molecule binders of probe aLefty1, primary screen, biochemical, small-molecule microarray, 635/667 nm fluorescence (AID 1153); conditions: higher = more signal;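 further: score merges spot fluorescence with signal-to-noise ratio from the scanned slide images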
[3] = PSAC antagonists in infected red cells, primary screen, cell-based, P. falciparum Indochina, OD700, 1 h (AID 1154); conditions: P. falciparum Indochina infected RBC osmotic lysis, higher = more signal, called active from +8 up or from −8 down
[4] = PSAC antagonists in infected red cells, primary screen, cell-based, P. falciparum Indochina, OD700, 2 h (AID 1155);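 further: lysis reports solute entry through the parasite surface anion channel PSAC; channel blockers reduce lysis of infected cells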; conditions: P. falciparum Indochina infected erythrocytes, osmotic lysis OD700; higher = more signal, called active from +8 up or from −8 down
[5] = osmotic lysis modulators in infected erythrocytes, primary screen, PSAC antagonist project, cell-based, P. falciparum Indochina, OD700, 3 h (AID 1156); conditions: higher = more signal, called active from +8 up or from −8 down
[6] = PSAC antagonists in infected red cells, primary screen, cell-based, P. falciparum Indochina, OD700, 18 h (AID 1157); conditions: P. falciparum Indochina infected erythrocytes, osmotic lysis OD700, 18 h; higher = more signal, called active from +8 up or from −8 down
[7] = modulators of S6 phosphorylation in cells, primary screen, cell-based, A549, cytoblot, luminescence, serum-stimulated (AID 1158); conditions: A549 phospho-S6 cytoblot, 5 h, higher = more signal;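 further: serum-stimulated A549 lung adenocarcinoma cells; signal is phosphorylated S6 detected by cytoblot immunostaining with HRP secondary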
[8] = biological target: NADPH oxidase 2 (Homo sapiens) (UniProt P04839); experiment: NOX2-dependent H2O2 signal modulators, primary screen, NOX inhibitor project, cell-based, HEK293-NOX2, PMA-stimulated, Amplex Red fluorescence (AID 1159); conditions: 45 min, higher = more signal, called active from +8 up or from −8 down; further: test concentration not given here
Chain of NADPH oxidase 2 (Homo sapiens) (P04839 whole entry, looked up): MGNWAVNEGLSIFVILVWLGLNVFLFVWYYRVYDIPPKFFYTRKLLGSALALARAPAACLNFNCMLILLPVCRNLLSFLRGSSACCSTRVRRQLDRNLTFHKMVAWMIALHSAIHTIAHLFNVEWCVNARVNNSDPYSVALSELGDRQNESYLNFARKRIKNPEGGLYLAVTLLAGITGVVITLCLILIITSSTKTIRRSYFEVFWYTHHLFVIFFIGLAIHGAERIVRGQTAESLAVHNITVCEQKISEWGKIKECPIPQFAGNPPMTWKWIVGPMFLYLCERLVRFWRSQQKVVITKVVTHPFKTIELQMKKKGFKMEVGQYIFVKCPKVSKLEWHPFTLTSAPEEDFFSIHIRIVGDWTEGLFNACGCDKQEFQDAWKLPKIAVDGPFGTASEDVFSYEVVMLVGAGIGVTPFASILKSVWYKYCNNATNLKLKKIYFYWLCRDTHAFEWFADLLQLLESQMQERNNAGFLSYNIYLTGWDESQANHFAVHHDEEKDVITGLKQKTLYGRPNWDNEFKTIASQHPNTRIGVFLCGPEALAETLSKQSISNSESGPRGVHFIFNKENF

[9] = biological target: NADPH oxidase 4 (Homo sapiens) (UniProt Q9NPH5); experiment: NOX4-dependent H2O2 signal modulators, primary screen, NOX inhibitor project, cell-based, HEK293-NOX4, tetracycline-induced, Amplex Red fluorescence (AID 1160); conditions: 45 min, higher = more signal, called active from +8 up or from −8 down
Chain of NADPH oxidase 4 (Homo sapiens) (Q9NPH5 whole entry, looked up): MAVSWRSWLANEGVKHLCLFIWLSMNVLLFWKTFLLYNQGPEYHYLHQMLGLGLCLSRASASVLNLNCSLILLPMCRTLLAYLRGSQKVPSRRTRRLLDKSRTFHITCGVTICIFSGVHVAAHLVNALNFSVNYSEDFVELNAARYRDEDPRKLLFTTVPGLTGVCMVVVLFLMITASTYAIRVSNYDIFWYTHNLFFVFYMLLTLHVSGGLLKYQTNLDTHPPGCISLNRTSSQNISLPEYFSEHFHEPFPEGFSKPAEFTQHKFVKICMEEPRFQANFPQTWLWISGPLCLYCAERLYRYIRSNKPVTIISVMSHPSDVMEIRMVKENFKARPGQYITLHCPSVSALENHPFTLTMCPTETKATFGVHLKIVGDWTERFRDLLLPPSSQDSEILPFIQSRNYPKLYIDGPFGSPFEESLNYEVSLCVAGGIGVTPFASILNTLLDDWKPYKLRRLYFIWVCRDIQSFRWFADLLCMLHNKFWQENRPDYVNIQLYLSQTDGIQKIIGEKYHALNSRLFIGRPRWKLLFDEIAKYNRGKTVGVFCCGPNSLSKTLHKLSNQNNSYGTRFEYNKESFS

[10] = biological target: NADPH oxidase 5 (Homo sapiens) (UniProt Q96PH1); experiment: NOX5-dependent H2O2 signal modulators, primary screen, NOX inhibitor project, cell-based, HEK293-NOX5, Amplex Red fluorescence (AID 1161); conditions: HEK293-NOX5, ionomycin, 45 min, higher = more signal
Chain of NADPH oxidase 5 (Homo sapiens) (Q96PH1 whole entry, looked up): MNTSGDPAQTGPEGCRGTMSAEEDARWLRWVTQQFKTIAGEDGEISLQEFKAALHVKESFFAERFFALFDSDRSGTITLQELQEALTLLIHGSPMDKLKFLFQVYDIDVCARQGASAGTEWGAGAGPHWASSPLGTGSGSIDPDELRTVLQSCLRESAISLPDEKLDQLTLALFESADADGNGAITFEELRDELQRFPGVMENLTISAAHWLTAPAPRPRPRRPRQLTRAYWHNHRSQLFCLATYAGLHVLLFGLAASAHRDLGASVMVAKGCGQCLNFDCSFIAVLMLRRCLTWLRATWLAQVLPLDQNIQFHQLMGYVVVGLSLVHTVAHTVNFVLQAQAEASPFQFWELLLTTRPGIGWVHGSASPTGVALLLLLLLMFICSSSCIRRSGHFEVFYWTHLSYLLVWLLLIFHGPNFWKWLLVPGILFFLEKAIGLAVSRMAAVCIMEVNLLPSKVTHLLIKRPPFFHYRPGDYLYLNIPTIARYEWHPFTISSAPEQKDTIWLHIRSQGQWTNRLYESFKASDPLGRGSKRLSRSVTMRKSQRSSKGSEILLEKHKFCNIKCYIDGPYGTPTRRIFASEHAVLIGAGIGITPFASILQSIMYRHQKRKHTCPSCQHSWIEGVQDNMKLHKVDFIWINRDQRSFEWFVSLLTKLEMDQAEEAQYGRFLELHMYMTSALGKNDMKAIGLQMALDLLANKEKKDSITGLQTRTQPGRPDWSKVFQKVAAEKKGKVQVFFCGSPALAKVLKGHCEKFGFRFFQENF

[11] = A549 cell viability effects, profiling panel, calcein-AM fluorescence, 48 h, basal (AID 1162); conditions: higher = more signal; further: test concentration not given here
[12] = adipocyte viability effects, profiling panel, cell-based, 3T3-L1 adipocytes, calcein-AM fluorescence, 48 h, basal (AID 1163); conditions: 3T3-L1 adipocytes viability, higher = more signal; further: test concentration not given here
[13] = HepG2 cell viability effects, profiling panel, calcein-AM fluorescence, 48 h, basal (AID 1164); conditions: higher = more signal; further: test concentration not given here
[14] = MM1S cell viability effects, profiling panel, calcein-AM fluorescence, 48 h, basal (AID 1165); conditions: higher = more signal;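 further: viability of MM1S multiple myeloma cells under basal unstimulated conditions; test concentration not given here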
[15] = basal RPMI8226 viability, no added stimulus, profiling panel, cell-based, calcein-AM fluorescence, 48 h, PK04 Diversity Set (AID 1166); conditions: RPMI8226 myeloma viability, higher = more signal;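 further: cells grown under basal conditions without added stimulus; test concentration not given here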
[16] = basal HepG2 mitochondrial membrane potential changes, profiling panel, cell-based, JC-1 fluorescence, 24 h, 100 nL compound (AID 1167); conditions: higher = more signal; further: test concentration not given here
[17] = basal 3T3-L1 adipocyte mitochondrial potential changes, profiling panel, cell-based, JC-1 fluorescence, 3T3-L1 adipocytes, 24 h, 100 nL compound (AID 1168); conditions: JC-1 mitochondrial fluorescence, higher = more signal, called active from +8 up or from −8 down; further: test concentration not given here
[18] = basal RPMI8226 mitochondrial membrane potential changes, profiling panel, cell-based, JC-1 fluorescence, 24 h, 100 nL compound (AID 1169); conditions: RPMI8226 myeloma, JC-1 mitochondrial potential fluorescence, higher = more signal; further: test concentration not given here
[19] = basal MM1S mitochondrial membrane potential changes, profiling panel, cell-based, JC-1 fluorescence, 24 h, 100 nL compound (AID 1170); conditions: higher = more signal; further: test concentration not given here
[20] = A549 lung cancer cell viability effects, profiling panel, resazurin fluorescence, 24 h, PK04 Diversity Set (AID 1171); conditions: higher = more signal, called active from +8 up or from −8 down; further: test concentration not given here

SMILES | z-score [1] | composite z-score [2] | z-score [3] | z-score [4] | z-score [5] | z-score [6] | z-score [7] | z-score [8] | z-score [9] | z-score [10] | z-score [11] | z-score [12] | z-score [13] | z-score [14] | z-score [15] | z-score [16] | z-score [17] | z-score [18] | z-score [19] | z-score [20]
O=C1C2=CC[C@H]3C(=O)N(C4CCCCC4)C(=O)[C@H]3[C@H]2[C@H](O)[C@@H]2O[C@H]12 | -1.95 (inactive) | -0.245 | -0.0599 (inactive) | -0.153 (inactive) | 0.215 (inactive) | -1.56 (inactive) | -1.01 | 0.951 (inactive) | 0.3 (inactive) | 0.952 | -3.85 | 1.13 | -4.38 | -3.05 | -3.91 | 0.771 | 2.71 (inactive) | -1.02 | -2.83 | -2.67 (inactive)
CC(C)[C@@H](OCc1ccccc1)[C@H](C)CON=C1[C@H]2CCn3c(=O)n(-c4ccccc4)c(=O)n3[C@H]2[C@H](O)[C@@H]2O[C@H]12 | 0.352 (inactive) | -0.186 | 0.509 (inactive) | -0.116 (inactive) | -0.171 (inactive) | 0.245 (inactive) | -0.952 | -0.662 (inactive) | 0.202 (inactive) | -0.851 | -0.27 | -0.104 | -1.31 | -2.72 | -2.22 | -2.12 | 0.197 (inactive) | -0.654 | -0.375 | -1 (inactive)
CCOC(=O)[C@H](CC(C)C)NC(=O)CCC1CC(OC(=O)NCc2ccc3c(c2)OCO3)CC2(CCCC(COC(=O)NCCOc3ccccc3)O2)O1 (stereo not given in full) | -0.832 (inactive) | 0.0882 | 0.339 (inactive) | -0.35 (inactive) | -0.118 (inactive) | -0.193 (inactive) | 0.128 | 1.02 (inactive) | -1.63 (inactive) | -0.0957 | -0.253 | -0.36 | -1.78 | -2.19 | -1.43 | -1.66 | 0.278 (inactive) | -0.879 | -0.0386 | 0.494 (inactive)
CC(CCN1CCCCc2nc(C)c(C)cc21)=NO[C@@H](C)c1cc(-c2c(C)cc(C)cc2C)no1 | 0.393 (inactive) | -0.196 | 3 (inactive) | 0.49 (inactive) | 1.54 (inactive) | 0.588 (inactive) | 0.13 | -1.79 (inactive) | -0.125 (inactive) | -2.5 | 1.08 | 0.531 | 0.148 | -2.9 | -3.77 | 4 | 0.159 (inactive) | -0.831 | -1.74 | 2.06 (inactive)
